Some test systems named below: DU-145 prostate; K-562 leukemia; MALME-3M melanoma; MDA-MB-231 breast; RXF 393 renal; SF-268 CNS; SF-295 CNS; SF-539 CNS; UACC-257 melanoma; M14 melanoma; HCT-15 colon; HT29 colon; SNB-75 CNS; SNB-19 CNS; U251 CNS; PC-3 prostate; SK-MEL-5 melanoma; UACC-62 melanoma; LOX IMVI melanoma; SK-MEL-28 melanoma.
Holding throughout (test): NCI-60 one-dose screen, 48 h (100 = growth as untreated, 0 = no growth, -100 = all killed)
Common to all, as to conditions: 10 µM unless noted

The panel holds about 83,000 compounds, 20% with a hit somewhere; the sample as a whole holds those more often.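 Compound tested at a single concentration for 48 hours in 96-well plates; a percent growth value below 10 was scored as active.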 Unmarked numbers belong to inactive results. Calls of active or inactive are those of the source.

Regarding `N#Cc1ccc(O)c(C2=NCC(c3cccc(Oc4ccccc4)c3)O2)c1` (stereo not given), the growth is 39.4% with DU-145 prostate; 7.33% (active) in the test on K-562 leukemia; 37.3% with MALME-3M melanoma; 24.6% in the test on MDA-MB-231 breast; 61.8% in the test on RXF 393 renal; 23.1% in the test with SF-268 CNS. Also, the growth is 30.9% with SF-295 CNS; 23.6% in the test with SF-539 CNS; 6.96% (active) in the test with UACC-257 melanoma; -4.77% (active) in the test with M14 melanoma; 26.8% in the test on HCT-15 colon; 13.8% with HT29 colon. Besides, the growth in the test with SNB-75 CNS was 51.7%; in the test on SNB-19 CNS it was 22.3%; in the test on U251 CNS, 3.98% (active); in the test on PC-3 prostate, 31.4%; in the test on SK-MEL-5 melanoma it was 32.7%; in the test with UACC-62 melanoma it was -1.59% (active). The figures for the growth with LOX IMVI melanoma and in the test with SK-MEL-28 melanoma were 23% and 37.5%, respectively.
For `Nc1ncnc2c1c(-c1cccc(Cl)c1)nn2CC(=O)N1CCOCC1`, the growth was 111% with DU-145 prostate; 105% in the test with K-562 leukemia; 110% in the test on MALME-3M melanoma; 104% in the test on MDA-MB-231 breast; 99% in the test with RXF 393 renal; 98.4% with SF-268 CNS. In addition, the growth is 98.6% with SF-295 CNS; 96.2% in the test with SF-539 CNS; 103% with UACC-257 melanoma; 104% with M14 melanoma; 101% in the test on HCT-15 colon; 99.7% in the test with HT29 colon. The growth was 94.2% with SNB-75 CNS; 93.9% in the test with SNB-19 CNS; 102% with U251 CNS; 96.6% in the test with PC-3 prostate; 101% in the test with SK-MEL-5 melanoma; 93.7% in the test on UACC-62 melanoma. The growth was 103% in the test on LOX IMVI melanoma and 105% with SK-MEL-28 melanoma.
On to `COCCn1cc(-c2csc(-c3cn(C)c4ccc(Br)cc34)n2)c2cccnc21`, for which the growth is 62.5% in the test with DU-145 prostate; -9.15% (active) in the test with K-562 leukemia; 96.6% with MALME-3M melanoma; 42.9% in the test on MDA-MB-231 breast; 68.8% in the test on RXF 393 renal; 64.8% with SF-268 CNS. The growth is 33.9% in the test on SF-295 CNS; 70.1% with SF-539 CNS; 63.7% with UACC-257 melanoma; 42.9% with M14 melanoma; 12.1% in the test on HCT-15 colon; 26% in the test with HT29 colon. The growth in the test on SNB-75 CNS is 75.6%; in the test with SNB-19 CNS it was 78.5%; in the test with U251 CNS it was 51.4%; in the test on PC-3 prostate, 38.1%; in the test with SK-MEL-5 melanoma, 71%; in the test with UACC-62 melanoma, 70.5%. The values for the growth in the test with LOX IMVI melanoma and with SK-MEL-28 melanoma were -55.1% (active) and 74.9%, respectively.
For the compound `COc1cc(OC)c(/C=C/C(=O)c2c(OC)cccc2OC)c(OC)c1`, the growth with DU-145 prostate was 6.79% (active); in the test with K-562 leukemia it was 10.5%; with MALME-3M melanoma, 51.4%; with MDA-MB-231 breast, 15%; in the test with RXF 393 renal it was -60.8% (active); with SF-268 CNS it was 32%. In addition, the growth in the test on SF-295 CNS was 1.38% (active); in the test with SF-539 CNS, -11.4% (active); in the test on UACC-257 melanoma, 43.6%; in the test on M14 melanoma, -44.3% (active); in the test on HCT-15 colon it was 15.7%; in the test on HT29 colon, 0.507% (active). The growth in the test with SNB-75 CNS was 10.6%; in the test on SNB-19 CNS it was 19.3%; with U251 CNS, 5.71% (active); in the test with PC-3 prostate, 11.6%; in the test with SK-MEL-5 melanoma, 1.1% (active); in the test with UACC-62 melanoma it was -20.6% (active). For the same compound, the growth is -4.2% (active) in the test with LOX IMVI melanoma and 13.2% in the test with SK-MEL-28 melanoma.
For `CC(C)c1ccc(Cc2cnc(NC(=O)c3cc(Br)cs3)s2)cc1`, the growth is 38.5% in the test with DU-145 prostate; 18.2% with K-562 leukemia; 31.1% with MALME-3M melanoma; 55.8% in the test on MDA-MB-231 breast; -5.08% (active) in the test with RXF 393 renal; 48.2% in the test on SF-268 CNS. The growth was 9.99% (active) with SF-295 CNS; 4.75% (active) in the test with SF-539 CNS; 53.4% in the test on UACC-257 melanoma; 15.8% in the test on M14 melanoma; 21.6% with HCT-15 colon; 7.43% (active) in the test with HT29 colon. The growth in the test on SNB-75 CNS is -3.65% (active); in the test with SNB-19 CNS, 42.9%; in the test with U251 CNS, 18.6%; in the test with PC-3 prostate, 26.7%; in the test on SK-MEL-5 melanoma it was 10.1%; in the test with UACC-62 melanoma, 42.5%. Besides, the growth is 41.3% in the test on LOX IMVI melanoma and 53.5% with SK-MEL-28 melanoma.
Regarding `Oc1c(I)cc(I)cc1CNCCN(Cc1ccccn1)Cc1ccccn1`, the growth in the test with DU-145 prostate is -74.1% (active); with K-562 leukemia, 0.636% (active); in the test on MALME-3M melanoma it was -62.1% (active); with MDA-MB-231 breast, -36.1% (active); with RXF 393 renal, -85.5% (active); with SF-268 CNS, 1.18% (active). Also, the growth in the test with SF-295 CNS was -84.6% (active); in the test on SF-539 CNS, -56.6% (active); in the test with UACC-257 melanoma, -58.7% (active); with M14 melanoma, -32.5% (active); with HCT-15 colon, -30.4% (active); in the test with HT29 colon it was -37% (active). Also, the growth was -57.2% (active) in the test with SNB-75 CNS; 16.7% in the test on SNB-19 CNS; -29.1% (active) with U251 CNS; -41% (active) in the test with PC-3 prostate; -97% (active) with SK-MEL-5 melanoma; -14.3% (active) with UACC-62 melanoma. Besides, the growth is -64.2% (active) in the test with LOX IMVI melanoma and -14% (active) with SK-MEL-28 melanoma.
Take `Cc1cc(=O)n(C(=O)Nc2ccccc2Cl)c2cc(O)ccc12`: the growth with DU-145 prostate is 108%; in the test with K-562 leukemia, 109%; with MALME-3M melanoma, 93%; in the test on MDA-MB-231 breast, 101%; with RXF 393 renal, 109%; in the test on SF-268 CNS, 95.8%. In addition, the growth was 101% in the test on SF-295 CNS; 97.8% in the test with SF-539 CNS; 96.5% with UACC-257 melanoma; 96.4% with M14 melanoma; 107% in the test on HCT-15 colon; 108% with HT29 colon. Also, the growth is 93.7% in the test on SNB-75 CNS; 97% in the test with SNB-19 CNS; 98.6% in the test on U251 CNS; 93.6% with PC-3 prostate; 101% with SK-MEL-5 melanoma; 101% in the test on UACC-62 melanoma. In addition, the growth with LOX IMVI melanoma is 99.1%; with SK-MEL-28 melanoma, 107%.

For the origin of these results see PubChem BioAssay (NCI).
